High-throughput results from PubChem.
Compounds with a hit are over-represented: about 4% of the library has one in this group of screens.
Peg3 promoter = Peg3 promoter activity inhibition | HeLa PEG-Prom luciferase reporter, luminescence, overnight | inhibition, % at 20 µM | 360,000 compounds, 1.7% hits | AID 588405;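 active = inhibition of at least 50% at 20 µM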
CF NFkB block = cystic fibrosis NF-kB activation inhibition | 360,000 compounds, 0.86% hits | AID 588850 | inhibition, % at 5 µM | KKLEB NF-kB-GFP reporter, PAF-induced, GFP fluorescence overnight;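 active = at least 50% inhibition at 5 µM, scaled per plate between neutral and stimulator controls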;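 note: PAF is a Pseudomonas aeruginosa culture filtrate used as stimulus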
TWEAK Fn14 block = inhibitors of TWEAK-Fn14 interaction signaling; TWEAK-stimulated Fn14 reporter cells, luciferase luminescence, 8 h; inhibition, % at 10 µM; 360,000 compounds, 2% hits; AID 1159606; in the data active = inhibition above about 50%
HIF-2a inh = HIF-2a inhibition. 786-0 RCC cells HIF-2a reporter, luciferase luminescence, overnight. inhibition, % at 18.8 µM. 360,000 compounds, 0.72% hits. AID 624352;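 active = inhibition of the luminescence signal of 40% or more relative to plate controls, in a single-dose primary screen at 18.75 µM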
KKLEB cytotox = counter-screen for CF NF-kB inhibitors: cytotoxicity; KKLEB CF airway cells viability, ATPlite luminescence, overnight; active compounds read low; cells stimulated with P. aeruginosa culture filtrate; 360,000 compounds, 0.36% hits; AID 602141; activity change (cytotoxicity), % at 5 µM;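 active = corrected activity change at or below -50% at 5 µM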
TROY signal inh = blocks TROY-dependent signaling in reporter cells; AID 1347056; Q293 LMP1-TROYcd NF-kB luciferase reporter, 4 h; 360,000 compounds, 0.98% hits; inhibition, % at 10 µM;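 active = compounds whose plate-normalised and pattern-corrected inhibition of the luciferase reporter signal at the single screening dose is 50% or more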
Large screens that a line does not name were inactive.

CC1CCN(C2=NC(=O)/C(=C/c3ccccc3F)S2)CC1	TWEAK Fn14 block 94.8, TROY signal inh 78.9
COC(=O)c1ccccc1NC(=O)CSc1nc2ccsc2c(=O)n1CCCCC(=O)O	none
COCC(=O)N1CCC(Oc2ccc(C(=O)NCCc3ncccc3C)cc2)CC1	none
CCOC(=O)C1CCCN(C(=O)Cn2cccc2C(=O)c2ccccc2)C1 (centres undefined)	TWEAK Fn14 block 99
COc1ccc(/C=N/Nc2nccnc2Cl)cc1	TWEAK Fn14 block 60
COc1ccccc1N1CCN(C2C(=O)Nc3ccccc3-n3nnnc32)CC1 (centres undefined)	none (no result: Peg3 promoter, CF NFkB block, TWEAK Fn14 block, KKLEB cytotox, TROY signal inh)
O=[N+]([O-])c1ccc(O)c(/C=N/NC(=S)Nc2ccc(Cl)cc2Cl)c1	TWEAK Fn14 block 70.6
COc1ccc(NC(=O)N(C)[C@H]2C[C@H]3c4[nH]c5ccc(-c6ccc(OC)cc6)cc5c4CCN3C(=O)[C@H]2[C@H](C)O)cc1	none
Cc1cccc(C)c1-c1ccc(CN2C(CC(C)C)C(=O)N(Cc3cn(CCO)nn3)CCS2(=O)=O)cc1 (centres undefined)	Peg3 promoter 58
S=C1Cc2ccccc2N1	Peg3 promoter 95.5, TWEAK Fn14 block 72.3
CC(=O)Nc1ccc2c(c1)Cc1ccc(Cl)cc1-2	none
CC#CCN1c2ccccc2[C@]23C[C@@H](C(=O)OC)N(C(=O)C4CCC4)C2=NC(C(=O)OC)=C(C(=O)OC)[C@H]13	Peg3 promoter 75
Cc1nn(-c2ccccc2)c(C)c1NC(=O)COc1ccc(Br)cc1Cl	TWEAK Fn14 block 78.2
COc1ccc(-c2cc(C(=O)N(C)CC(=O)Nc3ccccc3C(F)(F)F)c3ccccc3n2)cc1OC	none
COc1ccc(-c2cc3nc(NCc4ccc(N(C)C)cc4)n(C)c(=O)c3s2)cc1OC	TWEAK Fn14 block 79.9
COc1ccc(S(=O)(=O)N2CCN(CC(=O)Nc3sccc3C(N)=O)CC2)cc1OC	none
Nc1c(Cl)c(Cl)nc(C(=O)OCC(=O)N2CCCC2=O)c1Cl	none
COc1ccc(Cl)c(-c2cc(C(=O)Nc3ccc(C)c(NS(C)(=O)=O)c3)[nH]n2)c1	none
CC(=O)Nc1ccc(NC(=O)c2c(C)nc3ccccn23)cc1	none
COc1cccc(C(=O)OCC(=O)NC23CC4CC(CC(C4)C2)C3)c1	none
Cc1ccc(C(=O)NCCCN2CCOCC2)c(C)c1	none
O=C1/C(=C\c2ccc(Cl)cc2)CCC1CNc1ccc(Cl)cc1 (centres undefined)	Peg3 promoter 89.2
N/C(=N\OC(=O)c1ccc(Br)o1)c1ccccn1	TWEAK Fn14 block 60.4, TROY signal inh 50.5
CC(=O)c1c(C(C)=O)c(C)n(NC(=O)c2ccncc2)c1C	TWEAK Fn14 block 52.5 (no result: TROY signal inh)
COc1ccccc1-c1cc(C(=O)NC2CCN(C)CC2)c2ccc(Cl)c(C)c2n1	Peg3 promoter 105
COc1ccc(C(NC(C)=O)c2cc(Cl)c3cccnc3c2O)cc1OC (centres undefined)	none
CCOC1=CC2=C(C(=O)C(Cl)=CC2=O)[C@@H]2CN(S(=O)(=O)c3ccc(C)cc3)[C@@H](c3ccccc3)[C@H]12	HIF-2a inh 57.2
CCOc1cccc(C(=O)NC2=NCCS2)c1	none
Cc1cnc(C)c(N2CCN(Cc3nc(-c4ccc(C)o4)oc3C)CC2)n1	none
Cc1ccc(CNc2ccc3c(c2)ncn3C(C)(C)C)cc1	TROY signal inh 62.8
O=C(O)CCn1c(=O)[nH]c(=O)n(CCC(=O)O)c1=O	Peg3 promoter 88.9
